In the library only some 3.5% were active in any assay of this set; here they are far more common.
GPR151 ag – activators of human GPR151, primary screen, cell-based, PathHunter beta-arrestin, luminescence | G-protein coupled receptor 151 (Homo sapiens), Q8TDV0 | PathHunter beta-arrestin GPR151 cells | activation, % at 11.2 µM | hit rate 1% among 650,000 | AID 1508602, 2020; in the data active means activation above about 4.9%;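 further: 0% = median of compound wells and 100% = cells with positive control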
FBW7 activator – FBW7 E3 ligase activators, primary screen, biochemical, AlphaScreen, human. hit rate 0.13% among 650,000. normalized activity (activation), % at 26.1 µM. AlphaScreen FBW7–phospho-cyclin E peptide binding, activator screen. AID 1259310, 2017. F-box/WD repeat-containing protein 7 (Homo sapiens), Q969H0; in the data active means normalized activity above about 1.9%;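 further: purified mutant Fbw7 with reduced substrate affinity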
Target sequence (Q969H0 whole entry, looked up): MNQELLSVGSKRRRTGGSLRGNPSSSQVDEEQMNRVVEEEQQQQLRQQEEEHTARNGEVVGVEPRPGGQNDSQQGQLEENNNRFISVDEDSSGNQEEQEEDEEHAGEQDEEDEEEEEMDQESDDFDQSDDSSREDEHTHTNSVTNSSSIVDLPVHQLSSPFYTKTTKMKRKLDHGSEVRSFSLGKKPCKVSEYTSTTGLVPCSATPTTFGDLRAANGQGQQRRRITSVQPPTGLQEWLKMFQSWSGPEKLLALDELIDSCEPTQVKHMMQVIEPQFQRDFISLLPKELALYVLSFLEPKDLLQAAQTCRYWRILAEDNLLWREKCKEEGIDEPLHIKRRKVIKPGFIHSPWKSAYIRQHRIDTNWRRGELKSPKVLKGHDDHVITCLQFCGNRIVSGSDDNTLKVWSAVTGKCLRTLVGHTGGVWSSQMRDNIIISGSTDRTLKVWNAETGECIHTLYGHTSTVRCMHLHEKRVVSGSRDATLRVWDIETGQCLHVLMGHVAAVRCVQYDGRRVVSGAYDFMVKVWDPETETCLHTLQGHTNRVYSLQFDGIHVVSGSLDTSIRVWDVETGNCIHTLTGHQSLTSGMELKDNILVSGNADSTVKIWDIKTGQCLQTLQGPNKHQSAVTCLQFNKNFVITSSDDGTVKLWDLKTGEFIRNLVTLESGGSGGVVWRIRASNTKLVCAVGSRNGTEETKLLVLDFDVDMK
MITF primary – MITF inhibitors, primary screen, biochemical, AlphaScreen, human | Microphthalmia-associated transcription factor (Homo sapiens), O75030 | AlphaScreen MITF homodimerization, bead proximity signal | inhibition, % at 2.6 µM | hit rate 0.91% among 650,000 | AID 1259374, 2018; in the data active means inhibition above about 50%;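 further: 0% = vehicle wells with protein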
TEAD-YAP block – TEAD-YAP interaction inhibition, primary screen, TEAD-YAP interaction inhibitor project, luminescence, HEK-TIYL cells; TEAD-Gal4/YAP UAS-luciferase luminescence; inhibition, % at 9.12 µM; hit rate 1.4% among 640,000; AID 1259422, 2018; in the data active means inhibition above about 32%;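 further: 0% = median of test compound wells and 100% = reference inhibitor wells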
GPR151 conf act – GPR151 activators, triplicate retest, confirmation, cell-based, PathHunter beta-arrestin, luminescence; 6,700 tested, under 10 active; activation, % at 11.2 µM; GPR151 PathHunter beta-arrestin cells, 90 min; % of EA-reagent control over plate median; shares compounds with GPR151 ag;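 active means mean percent activation across replicates above the confirmation screen cutoff of 4.91%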
GPR119 ag – GPR119 activators in beta-arrestin cells, counter-screen for GPR151 activator project, cell-based, PathHunter beta-arrestin, luminescence, triplicate | activation, % at 11.2 µM | AID 1508611, 2020 | shares compounds with GPR151 ag | hit rate 0.3% among 6,700 | 90 min; 0 = compound-well median, 100 = enzyme-acceptor control;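 active means mean percent activation in the counterscreen above 29.09%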;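 further: counterscreen on off-target GPR119 to flag nonselective hits from the GPR151 activator screen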
The depositor's hits bear a star; . = no result shown.

SMILES	GPR151 ag	FBW7 activator	MITF primary	TEAD-YAP block	GPR151 conf act	GPR119 ag
CCCN1CCC(N2CCN(S(=O)(=O)c3ccccc3)CC2)CC1	0	0	-4	0	.	.
O=C(Oc1cccc(OC(=O)c2ccccc2F)c1)c1ccccc1F	5.6*	0	-7	5	0	-12
NC(=O)c1ccc(Nc2nccc(-c3ccc(Cl)cc3)n2)cc1	5.6*	0	8	23	0	15
COc1ccc(-c2cc3c(=O)n(CC(=O)NCCCN4CCCCCC4)ncn3n2)cc1	-1	0	1	-22	.	.
C=CCN1C(=O)/C(=C\c2cccc(Br)c2)C(C(=O)OC)=C1C	1	0	0	-18	.	.
CCSc1ccccc1C(=O)Nc1ccc(S(=O)(=O)N2CCOCC2)cc1	6.5*	1	-1	9	0	-1
Cc1cccc(N(CC(=O)Nc2cccnc2)S(C)(=O)=O)c1C	1	0	2	-1	.	.
NC(=O)CN1CCCC1=Nc1ccccc1	-1	0	-4	0	.	.
C/C(=N\NC(=O)c1ccc2c(c1)OCO2)c1ccc(S(=O)(=O)NCc2ccco2)cc1	0	0	-3	2	.	.
Cc1cc(C(F)(F)F)nn1CC(=O)Nc1cc(O)cc([N+](=O)[O-])c1	0	0	4	-9	.	.
COc1ccc(CC(=O)Nc2cc(Cl)ccc2C(=O)O)cc1	5.6*	0	-7	0	0	-7
CCn1c(SCC(=O)Nc2nccs2)nnc1-c1ccccc1O	1	0	2	-6	.	.
CCC(C)NC(=O)C/C(C)=N\NC(=O)Cc1ccccc1 (stereo unspecified)	1	0	1	-2	.	.
O=C1NC2(CCN(Cc3cccc4cccnc34)CC2)Oc2ccccc21	0	0	-7	-6	.	.
COc1ccc(C(=O)Nc2ccc(Br)cc2C(=O)O)cc1OC	-2	1	1	2	.	.
CCC(C)Sc1nc(-c2ccc([N+](=O)[O-])cc2)nc2c1c(=O)n(C)c(=O)n2C (stereo unspecified)	-1	0	3	-11	.	.
Cc1ccccc1C(=O)NC(C)c1nnc2n1CCN(Cc1ccc(F)cc1)CC2 (stereo unspecified)	6.5*	0	3	-1	0	11
CCCn1c(=O)c2c(nc3n(-c4ccccc4C)c(C)cn23)n(C)c1=O	1	0	11	1	.	.
O=C1N=C(N2CCCC2)S/C1=C\c1cn[nH]c1-c1ccccc1	7.6*	0	0	4	0	5
Cc1ccccc1-n1c(=O)cc(NCCCn2ccnc2)[nH]c1=O	14*	0	8	0	1	3
OCc1ccccc1OCc1cccc2ccccc12	5.3*	0	6	-16	0	8
Clc1cccc(-c2cnn3c(NCc4cccs4)ccnc23)c1	0	0	-10	-35	.	.
O=C(Nc1ncc(C(O)(C(F)(F)F)C(F)(F)F)s1)c1ccccc1Cl	6.6*	0	0	-44	2	3
CC(/C=C1\N=C(c2ccc(C)c(C)c2)OC1=O)=C\c1ccccc1	4	0	-4	-3	.	.
CC1CC(=O)Nc2ccc(N)cc2N1C=O (stereo unspecified)	1	0	10	-6	.	.
CS(=O)(=O)N1CCC(C(=O)N2CCC(O)(c3ccccn3)CC2)CC1	11*	0	0	-10	1	14
CC1CCC(C(C)C)C(OC(=O)Cn2c[n+](CC(=O)OC3CC(C)CCC3C(C)C)c3ccccc32)C1 (stereo unspecified)	1	0	14	5	.	.
COc1ccc(S(=O)(=O)N(CC(=O)N2CCCC2)c2ccc(C)cc2)cc1	12*	0	-1	5	0	11
CC1(C)Cc2c(cnn2-c2ccc(Cl)cc2)-c2nc3ccccc3nc21	0	0	15	-1	.	.
